FH mod: Identification of activators of human fumarate hydratase by quantitative high-throughput screening; Fumarate hydratase, mitochondrial (Homo sapiens), P07954; FH coupled MDH/diaphorase resazurin fluorescence, 15 min; Potency, µM (doses to about 79.9 µM), usual class: inhibitors; 54,000 compounds, 0.22% hits; further: the screen sought activators but most active calls are inhibition curves; nearly all actives have a fitted effect of over 45% in size
DRV1 agonist: qHTS for Agonists of Human Resolvin D1 Receptor DRV1. Probable G-protein coupled receptor 32 (Homo sapiens), O75388. CHO-K1 GPR32 beta-arrestin PathHunter luminescence, 90 min; zero percent set by DMSO-only wells. AID 1346428, 2018. activation, % at 76.9 µM. 48,000 compounds, 2.5% hits;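 active means activation of at least 60% and not above a set upper limit, about 1 call in 100 departs from these limits; inconclusive means activation of 40% to 60%, or above that upper limit; inactive means activation under 40%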
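Using DMSO wells as EC0, agonist-induced signal was taken as chemiluminescence from beta-Gal reconstituted upon beta-arrestin recruitment to GPR32 in CHO-K1 cells after 90 min compound treatment.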
TSG101-PTAP inh: qHTS Validation Assay for Inhibitors of HIV-1 Budding by Blocking the Interaction of PTAP/TSG101: Sytravon Library Screen | Tumor susceptibility gene 101 protein (Homo sapiens), Q99816 | Fluorescence polarization, FITC-PTAP peptide/Tsg101, 20 min | Potency, µM (top dose mostly 115 µM), hits mostly inhibitors | 44,000 tested, under 10 active | AID 1347069, 2019
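FITC-labeled PTAP peptide (50 nM final) binding to Tsg101 binding domain (10 uM final) read by fluorescence polarization after 20 min at r.t. in HEPES pH 7.5 buffer. Actives by CRC class, <25 µM.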
B2AR arrestin ag: qHTS assay of beta-arrestin-biased ligands of beta2-adrenergic receptor: NCGC Sytravon Library Screen; HTLA Tango cells, beta-arrestin recruitment, luciferase luminescence, 18 h; 44,000 tested, under 10 active; Potency, µM (doses to about 46.1 µM), hits mostly activators
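Tango cells expressing recombinant beta2-AR and beta-arrestin were treated with compounds (up to 46 microM titration) in DMEM with 1% FBS for 18 hr at 37 degrees C. Beta-arrestin recruitment drove tTA-dependent luciferase, read by luminescence; curves were fitted and classed.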
GALC G270D up: A Novel Cell-Based Assay to Identify Small Molecules for B -Galactocerebrosidase | 145M-Twi-hGALC-G270D cells (Twitcher mouse brain line with human GALC G270D), HMU-beta-Gal fluorescence, 48 h | Potency, µM (titrated, usually from 57.5 µM), actives largely listed as activators | 45,000 compounds, 0.1% hits | P54803; further: nearly all actives have a fitted effect of over 65% in size
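Mutant human GALC (G270D), stably expressed in a Twitcher mouse brain cell line lacking endogenous GALC, is measured in live-treated cells via 6-hexadecanoylamino-4-methylumbelliferyl-β-galactoside hydrolysis (0.1 mM final, pH 5.2) with fluorescent detection.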
GALK inh: qHTS Assay for Inhibitors of Human Galactokinase (GALK): NCGC Sytravon Library Screen; P51570; recombinant GALK, Kinase-Glo ATP luminescence, 1 h; Potency, µM (series often up to 57.5 µM), hits mostly inhibitors; 44,000 tested, under 10 active; AID 1347072, 2019
Target sequence (P51570 whole entry, looked up): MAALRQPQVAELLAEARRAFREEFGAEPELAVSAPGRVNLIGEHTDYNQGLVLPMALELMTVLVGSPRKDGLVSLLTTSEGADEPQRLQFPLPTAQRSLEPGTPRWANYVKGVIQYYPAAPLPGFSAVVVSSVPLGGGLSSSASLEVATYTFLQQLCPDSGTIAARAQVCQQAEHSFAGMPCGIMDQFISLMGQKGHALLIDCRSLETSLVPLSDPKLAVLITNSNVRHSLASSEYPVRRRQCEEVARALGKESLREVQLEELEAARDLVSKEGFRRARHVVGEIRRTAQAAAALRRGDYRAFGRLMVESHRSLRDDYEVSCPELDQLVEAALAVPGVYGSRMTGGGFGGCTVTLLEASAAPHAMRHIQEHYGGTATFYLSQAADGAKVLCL
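Human GALK (5 nM) was incubated with 35 uM ATP and 100 uM galactose in 20 mM HEPES pH 8.0 with MgCl2, NaCl, DTT and BSA for 1 h at room temperature. Remaining ATP was measured by Kinase-Glo Plus luminescence.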
A number is an active result; . = inactive; ? = inconclusive; / = no result given; ! = repeats disagree; [ ] = remark or other dose. The list is not random: actives were taken first. Their share in the collection is about 2.8%. Unless noted, the call rests on the fitted dose curve; in most records, active means well fitted curve in the direction sought with a large enough effect; inconclusive means small, poorly fitted or top-dose-only effect, or another doubt; inactive means no such curve, though single readings can be large; an effect the other way counts as inactive or inconclusive.

SMILES	FH mod	DRV1 agonist	TSG101-PTAP inh	B2AR arrestin ag	GALC G270D up	GALK inh
CC(=O)c1cccc(NC(=O)CCS(=O)(=O)c2ccc(Br)s2)c1	.	.	.	.	.	.
C=C1C(=O)O[C@H]2[C@H]1CC/C(C)=C/CC[C@@]1(C)O[C@@H]21	.	/	/	/	/	/
CN1CCN(Cc2c(O)ccc3cc(-c4ccccc4)c(=O)oc23)CC1	.	.	.	.	.	.
CC(C)(C)c1ccc(S(=O)(=O)Nc2ccc(-n3ccnc3)cc2)cc1	.	/	/	/	/	/
CCCCN1CC(c2nc3ccccc3n2CCCCOc2c(C)cccc2C)CC1=O (centres undefined)	.	72	.	.	.	.
Cc1ccc(NC(=O)C2CCC(CNS(=O)(=O)c3cccs3)CC2)cc1C (centres undefined)	.	.	.	.	.	.
Cc1ccc(-c2nc(-c3cc4cccc(OCc5cccc(F)c5)c4oc3=O)no2)cc1	.	82	.	.	.	.
Cc1ccccc1-c1nc(CN2CCCC(C(=O)NCc3ccc(Cl)cc3)C2)c(C)o1 (centres undefined)	.	.	.	.	.	.
O=c1oc2c(CN3CCOCC3)c(O)ccc2cc1-c1ccccc1	.	.	.	.	25.1µM	.
O=C(Nc1cccc(C(F)(F)F)c1)Nc1cc(S(=O)(=O)NC2CC2)ccc1-c1ccsc1	19.3µM!	/	/	/	/	/
Cc1ccc(NC(=O)c2ccc3snnc3c2)cc1Cl	.	95	.	.	.	.
CC(C)CCC[C@@H](C)[C@H]1CC[C@H]2[C@@H]3CC=C4C[C@@H](OC(=O)NCCN(C)C)CC[C@]4(C)[C@H]3CC[C@]12C	.	/	/	/	/	/
CCn1c(=O)sc2cc(NS(=O)(=O)c3ccc(C)cc3)ccc21	.	60.6	.	.	.	.
CC(=O)N1c2ccc(S(=O)(=O)NCC3CCC(C(=O)Nc4ccc(F)cc4)CC3)cc2CC1C (centres undefined)	.	68	.	.	.	.
O=C(Nc1cc(C(F)(F)F)cc(C(F)(F)F)c1)c1cnc(Cl)nc1C(F)(F)F	.	/	/	/	/	/
CNCCC(c1cccs1)c1ccc(O)c2ccccc12 (centres undefined)	.	/	/	/	/	/
Cc1[nH]c2ccccc2c1CCNCc1ccc(/C=C/C(=O)NO)cc1	.	/	/	/	/	/
COc1c(C)c2c(c(O)c1C/C=C(\C)CC/C=C(\C)CCC(=O)O)C(=O)OC2	.	/	/	/	/	/
Cc1cc(S(=O)(=O)Nc2ccc(C(=O)O)cc2)c(C)c(S(=O)(=O)c2ccc(Cl)cc2)c1	.	.	.	.	.	.
Cc1cc2n(n1)CCCN2C(=O)Nc1ccc(Cl)cc1	.	108	.	.	.	.
CC1=C(C)C(=O)C(CCCCC#CCCCC#CCO)=C(C)C1=O	28µM	.	/	/	.	/
COc1cc(/C=C/c2ccccc2)c(C(=O)O)c(O)c1CC=C(C)C	.	/	/	/	/	/
CCc1ccc(NC(=O)C2CCC(CNS(=O)(=O)c3ccc4c(c3)CC(C)N4C(C)=O)CC2)cc1 (centres undefined)	.	.	.	.	.	.
O=C(NCCc1nc2ccccc2n1Cc1ccc(Cl)cc1)c1ccccc1	.	81	.	.	.	.
O=C1NC(=O)/C(=C\c2ccc3nccc(-c4ccncc4)c3c2)S1	25µM	/	/	/	/	/
SMILES	FH mod	DRV1 agonist	TSG101-PTAP inh	B2AR arrestin ag	GALC G270D up	GALK inh
CC(=O)c1ccc(NS(=O)(=O)c2ccc3[nH]c4c(c3c2)CCCC4)cc1	?	.	.	.	.	.
CCN(c1ccccc1)S(=O)(=O)c1ccc2[nH]cc(C(=O)NCc3ccc(C)cc3)c(=O)c2c1	.	63	.	.	.	.
Cc1ccc(NC(=O)Nc2ccc3snnc3c2)cc1C	.	66	.	.	.	.
CC1(C)CC[C@]23CO[C@@]4(CCC5[C@@]6(C)CC[C@H](O[C@@H]7OC[C@H](O[C@@H]8O[C@H](CO)[C@@H](O)[C@H](O)[C@H]8O)[C@H](O)[C@H]7O[C@@H]7O[C@H](CO)[C@@H](O[C@@H]8O[C@H](CO)[C@@H](O)[C@H](O)[C@H]8O)[C@H](O)[C@H]7O)[C@@](C)(CO)C6CC[C@@]5(C)[C@]4(C)C[C@H]2OC2OCC(O)C(O)C2O)C3C1 (some centres undefined)	.[13.5 µM]	/	/	/	/	/
Cc1ccc(C)c(N(C)C(=O)Cc2c(C(=O)O)[nH]c3ccc(Cl)cc23)c1	.	70.2	.	.	.	.
Cc1ccc(NC(=O)CSc2nc3ccc(NC(=O)CCc4ccccc4)cc3s2)c(C)c1	.	.	.	.	.	.
CCCCN(CC)C(=O)c1cc2c(=O)n3cccc(C)c3nc2n1C	.	.	.	.	.	.
O=C(Nc1nonc1-c1ccc(Br)cc1)c1ccco1	.	71	.	.	.	.
COc1ccccc1-c1cc(C(F)(F)F)nc(S(=O)(=O)CCCC(=O)Nc2ccc(F)c(Cl)c2)n1	.	.	.	.	.	.
CCN(CC)c1sc(S(=O)(=O)c2ccccc2)nc1S(=O)(=O)c1ccc(C)cc1	.	.	.	.	.	.
CCOc1ccc(CCNC(=O)c2cc3cc4ccc(OC)cc4nc3s2)cc1OCC	.	65	.	.	.	.
CCc1ccc2[nH]cc(S(=O)(=O)c3ccc(C(C)C)cc3)c(=O)c2c1	.	65	.	.	.	.
O=C(O)[C@H](Cc1ccccc1)Oc1ccc(-c2ccccc2)cc1	.	/	/	/	/	/
CCOc1ccccc1C1CC(=O)NC(C)=C1C(=O)OCc1ccc(C)cc1 (centres undefined)	.	60	.	.	.	.
Cc1ccccc1CN1C(=O)C(O)(CC(=O)c2cccc(Br)c2)c2ccccc21 (centres undefined)	32µM	.	.	.	.	.
O=C1Nc2cc(Cl)ccc2Oc2ccccc21	.	.	/	/	.	/
CC(C)n1c(=N)c(C(=O)NCc2ccccc2)cc2c(=O)n3ccccc3nc21	.	.	.	.	.	.
CC(=O)c1cc(-c2ccccc2)n(CC(=O)NCc2ccccc2C)c1C	/	79.7	.	.	/	.
COc1ccc(C(OC2OC(CO)C(O)C(O)C2O)C(C)O)cc1 (centres undefined)	.	/	/	/	/	/
COc1ccc(C)c2sc(N3CCN(C(=O)c4ccco4)CC3)nc12	.	86.0	.	.	.	.

High-throughput results deposited in PubChem by National Center for Advancing Translational Sciences (NCATS).
